# What was measured:
# [1] = biological target: Death-associated protein kinase 1 (Homo sapiens) (UniProt P53355); conditions: at 1 µM;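 further: each value is a mean inhibition figure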
# [2] = biological target: T1, Serine/threonine-protein kinase DCLK2 (Homo sapiens) (UniProt Q8N568); conditions: at 0.1 µM
# T1 sequence (whole entry): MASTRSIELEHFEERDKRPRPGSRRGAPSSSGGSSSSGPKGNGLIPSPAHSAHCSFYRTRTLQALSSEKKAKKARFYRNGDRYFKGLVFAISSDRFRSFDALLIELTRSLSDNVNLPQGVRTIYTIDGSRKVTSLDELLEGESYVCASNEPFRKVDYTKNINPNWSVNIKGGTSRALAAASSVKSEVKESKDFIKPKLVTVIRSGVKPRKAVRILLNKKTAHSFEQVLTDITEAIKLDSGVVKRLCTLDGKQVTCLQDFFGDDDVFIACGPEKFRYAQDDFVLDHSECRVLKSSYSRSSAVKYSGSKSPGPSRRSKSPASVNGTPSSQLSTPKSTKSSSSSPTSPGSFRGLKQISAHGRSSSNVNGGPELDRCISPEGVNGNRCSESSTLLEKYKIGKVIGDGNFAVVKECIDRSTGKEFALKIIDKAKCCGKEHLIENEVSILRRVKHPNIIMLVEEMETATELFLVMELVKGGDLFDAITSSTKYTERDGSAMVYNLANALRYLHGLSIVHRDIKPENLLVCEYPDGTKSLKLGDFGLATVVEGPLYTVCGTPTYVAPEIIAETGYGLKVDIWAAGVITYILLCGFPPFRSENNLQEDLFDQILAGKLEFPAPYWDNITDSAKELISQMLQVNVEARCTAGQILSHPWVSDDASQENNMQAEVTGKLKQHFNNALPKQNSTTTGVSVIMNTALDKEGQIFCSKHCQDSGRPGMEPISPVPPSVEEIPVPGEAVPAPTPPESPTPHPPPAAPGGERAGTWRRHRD
# [3] = biological target: T1, Serine/threonine-protein kinase DCLK2 (Homo sapiens); conditions: at 1 µM
# [4] = biological target: MAP kinase-activated protein kinase 2 (Homo sapiens) (UniProt P49137); conditions: at 0.1 µM
# Sequence of MAP kinase-activated protein kinase 2 (Homo sapiens) (P49137 whole entry, looked up): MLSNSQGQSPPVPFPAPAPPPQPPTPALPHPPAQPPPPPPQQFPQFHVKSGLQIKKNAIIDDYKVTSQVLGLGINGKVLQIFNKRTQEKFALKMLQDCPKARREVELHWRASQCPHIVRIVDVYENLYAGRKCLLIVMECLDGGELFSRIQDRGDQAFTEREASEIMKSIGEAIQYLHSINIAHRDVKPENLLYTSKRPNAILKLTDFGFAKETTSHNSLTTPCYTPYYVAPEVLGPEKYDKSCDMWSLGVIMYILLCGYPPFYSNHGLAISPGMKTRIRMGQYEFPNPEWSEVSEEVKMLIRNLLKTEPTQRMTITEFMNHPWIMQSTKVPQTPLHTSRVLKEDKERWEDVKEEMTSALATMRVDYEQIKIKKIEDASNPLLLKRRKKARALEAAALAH
# [5] = biological target: MAP kinase-activated protein kinase 2 (Homo sapiens) (UniProt P49137); conditions: at 1 µM
# [6] = biological target: MAP kinase-activated protein kinase 3 (Homo sapiens) (UniProt Q16644); conditions: at 0.1 µM
# Sequence of MAP kinase-activated protein kinase 3 (Homo sapiens) (Q16644 whole entry, looked up): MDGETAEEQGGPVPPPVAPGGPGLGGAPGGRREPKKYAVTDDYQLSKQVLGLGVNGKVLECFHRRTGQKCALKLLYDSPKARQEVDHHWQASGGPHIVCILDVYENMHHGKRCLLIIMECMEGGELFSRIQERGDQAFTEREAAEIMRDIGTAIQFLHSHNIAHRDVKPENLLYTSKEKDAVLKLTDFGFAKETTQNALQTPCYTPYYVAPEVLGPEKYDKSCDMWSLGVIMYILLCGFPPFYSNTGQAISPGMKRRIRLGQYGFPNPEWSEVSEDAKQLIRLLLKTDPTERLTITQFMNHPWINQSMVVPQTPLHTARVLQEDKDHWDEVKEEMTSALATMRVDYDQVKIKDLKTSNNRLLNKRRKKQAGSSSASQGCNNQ
# [7] = biological target: MAP kinase-activated protein kinase 3 (Homo sapiens) (UniProt Q16644); conditions: at 1 µM
# [8] = biological target: Serine/threonine-protein kinase MARK1 (Homo sapiens) (UniProt Q9P0L2); conditions: at 0.1 µM
# Sequence of Serine/threonine-protein kinase MARK1 (Homo sapiens) (Q9P0L2 whole entry, looked up): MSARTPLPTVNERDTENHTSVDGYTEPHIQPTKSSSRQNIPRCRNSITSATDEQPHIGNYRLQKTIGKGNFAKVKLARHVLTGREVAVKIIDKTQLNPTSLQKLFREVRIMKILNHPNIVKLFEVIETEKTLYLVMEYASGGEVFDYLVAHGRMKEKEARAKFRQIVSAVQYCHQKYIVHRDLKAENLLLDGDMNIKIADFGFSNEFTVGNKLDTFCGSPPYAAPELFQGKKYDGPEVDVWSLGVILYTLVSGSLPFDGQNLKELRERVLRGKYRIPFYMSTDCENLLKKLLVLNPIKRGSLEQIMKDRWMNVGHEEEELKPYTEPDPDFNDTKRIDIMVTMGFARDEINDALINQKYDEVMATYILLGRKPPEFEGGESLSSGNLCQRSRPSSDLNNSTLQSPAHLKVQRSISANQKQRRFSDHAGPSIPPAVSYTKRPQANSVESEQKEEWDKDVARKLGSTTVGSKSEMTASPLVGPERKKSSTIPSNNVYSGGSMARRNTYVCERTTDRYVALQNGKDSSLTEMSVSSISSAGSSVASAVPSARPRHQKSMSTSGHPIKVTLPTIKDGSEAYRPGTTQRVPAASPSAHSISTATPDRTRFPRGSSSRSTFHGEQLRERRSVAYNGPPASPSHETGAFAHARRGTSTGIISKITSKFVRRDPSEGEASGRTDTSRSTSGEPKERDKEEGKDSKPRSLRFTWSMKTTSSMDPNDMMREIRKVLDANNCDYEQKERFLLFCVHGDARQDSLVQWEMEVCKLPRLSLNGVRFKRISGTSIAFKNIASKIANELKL
# [9] = biological target: Serine/threonine-protein kinase MARK1 (Homo sapiens) (UniProt Q9P0L2); conditions: at 1 µM
# [10] = biological target: MAP/microtubule affinity-regulating kinase 3 (Homo sapiens) (UniProt P27448); conditions: at 0.1 µM;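 further: mean percent inhibition of MARK3 kinase activity, measured within the GSK PKIS screening panel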
# Sequence of MAP/microtubule affinity-regulating kinase 3 (Homo sapiens) (P27448 whole entry, looked up): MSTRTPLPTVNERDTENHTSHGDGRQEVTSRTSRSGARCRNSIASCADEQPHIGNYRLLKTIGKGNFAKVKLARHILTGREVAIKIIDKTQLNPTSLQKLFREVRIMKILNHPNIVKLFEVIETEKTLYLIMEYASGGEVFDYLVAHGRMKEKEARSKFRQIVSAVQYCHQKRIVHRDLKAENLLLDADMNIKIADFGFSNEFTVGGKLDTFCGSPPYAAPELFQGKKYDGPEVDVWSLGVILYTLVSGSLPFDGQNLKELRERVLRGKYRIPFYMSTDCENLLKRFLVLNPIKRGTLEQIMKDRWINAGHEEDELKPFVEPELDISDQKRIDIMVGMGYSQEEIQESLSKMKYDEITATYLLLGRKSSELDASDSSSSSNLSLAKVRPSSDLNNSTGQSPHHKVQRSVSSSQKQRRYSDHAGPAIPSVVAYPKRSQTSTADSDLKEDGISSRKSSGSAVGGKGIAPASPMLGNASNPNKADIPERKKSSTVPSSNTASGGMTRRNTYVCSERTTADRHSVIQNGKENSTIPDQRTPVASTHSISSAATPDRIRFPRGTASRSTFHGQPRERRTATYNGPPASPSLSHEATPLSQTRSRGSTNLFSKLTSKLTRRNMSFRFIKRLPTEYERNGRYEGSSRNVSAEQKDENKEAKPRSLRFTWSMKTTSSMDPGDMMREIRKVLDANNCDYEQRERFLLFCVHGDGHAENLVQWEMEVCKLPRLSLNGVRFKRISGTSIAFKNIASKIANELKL
# Sequence of Death-associated protein kinase 1 (Homo sapiens) (P53355 whole entry, looked up): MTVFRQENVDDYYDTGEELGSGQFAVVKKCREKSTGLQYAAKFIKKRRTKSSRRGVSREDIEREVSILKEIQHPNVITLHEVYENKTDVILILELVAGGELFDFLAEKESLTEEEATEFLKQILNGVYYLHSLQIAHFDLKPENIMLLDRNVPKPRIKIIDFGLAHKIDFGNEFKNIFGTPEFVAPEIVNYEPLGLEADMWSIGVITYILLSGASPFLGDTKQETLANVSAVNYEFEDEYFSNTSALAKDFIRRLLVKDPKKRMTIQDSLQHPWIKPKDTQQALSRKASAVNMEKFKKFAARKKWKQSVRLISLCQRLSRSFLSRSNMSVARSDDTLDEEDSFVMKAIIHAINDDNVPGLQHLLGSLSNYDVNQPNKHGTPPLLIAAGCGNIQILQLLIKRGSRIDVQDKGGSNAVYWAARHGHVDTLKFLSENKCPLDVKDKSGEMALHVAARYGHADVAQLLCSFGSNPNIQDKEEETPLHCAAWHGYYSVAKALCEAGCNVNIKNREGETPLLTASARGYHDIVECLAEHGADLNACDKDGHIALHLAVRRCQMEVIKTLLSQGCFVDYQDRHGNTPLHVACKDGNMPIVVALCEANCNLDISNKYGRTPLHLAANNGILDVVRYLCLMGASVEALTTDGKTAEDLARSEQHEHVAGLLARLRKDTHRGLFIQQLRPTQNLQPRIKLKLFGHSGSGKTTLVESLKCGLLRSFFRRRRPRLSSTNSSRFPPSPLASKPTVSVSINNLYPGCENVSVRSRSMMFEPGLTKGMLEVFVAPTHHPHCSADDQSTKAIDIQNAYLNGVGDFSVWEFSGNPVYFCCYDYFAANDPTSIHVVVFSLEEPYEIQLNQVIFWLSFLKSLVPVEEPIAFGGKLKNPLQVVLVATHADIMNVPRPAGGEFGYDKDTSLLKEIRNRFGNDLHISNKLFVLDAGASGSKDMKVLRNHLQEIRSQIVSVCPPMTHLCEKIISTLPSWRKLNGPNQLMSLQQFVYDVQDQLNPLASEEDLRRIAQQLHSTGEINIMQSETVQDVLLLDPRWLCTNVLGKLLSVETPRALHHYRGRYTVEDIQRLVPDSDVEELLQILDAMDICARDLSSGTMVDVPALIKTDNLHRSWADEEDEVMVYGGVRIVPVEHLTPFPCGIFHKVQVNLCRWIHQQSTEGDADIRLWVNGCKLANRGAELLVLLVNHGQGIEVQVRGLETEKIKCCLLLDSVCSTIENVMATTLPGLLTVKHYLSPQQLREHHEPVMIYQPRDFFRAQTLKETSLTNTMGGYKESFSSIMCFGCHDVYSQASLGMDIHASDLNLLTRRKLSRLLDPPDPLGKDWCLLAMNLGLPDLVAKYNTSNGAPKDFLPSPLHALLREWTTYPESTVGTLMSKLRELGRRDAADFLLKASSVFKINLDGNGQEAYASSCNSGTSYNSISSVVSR
SMILES,inhibition [1] [%],inhibition [2] [%],inhibition [3] [%],inhibition [4] [%],inhibition [5] [%],inhibition [6] [%],inhibition [7] [%],inhibition [8] [%],inhibition [9] [%],inhibition [10] [%]
CCn1c(-c2nonc2N)nc2c(C#CC(C)(C)O)nc(O[C@@H](CN)c3ccccc3)cc21,2.31,6.73,18.5,-0.97,-1,-3.02,-0.47,77.2,93.1,83.3
NS(=O)(=O)c1ccc(-c2ccc3c(NC(=O)C4CC4)n[nH]c3c2)cc1,4.32,0.37,0.39,1.09,0.96,2.61,2.69,1.75,2.18,2.65
CCn1c(-c2nonc2N)nc2c(C#CC(C)(C)O)ncc(OCC3CCNCC3)c21,1.75,-3.05,-1.26,0.79,1.63,2.86,1.31,15.5,61.3,13
COc1cc2c(cc1Nc1nc(Nc3ccsc3C(N)=O)c3cc[nH]c3n1)N(C(=O)CN(C)C)CCC2,4.14,-2.25,0.34,-0.32,-2.2,6.83,6.01,2.48,5.99,2.11
CCn1c(-c2nonc2N)nc2c(C#CCN)ncc(OCCCN)c21,-3.38,-0.93,-0.65,-0.73,-0.87,-1.07,-0.66,4.42,11,6.58
Fc1ccc(-c2ncn(C3CCNCC3)c2-c2ccnc(Oc3ccccc3)n2)cc1,-1.87,-4.56,-2.43,0.07,-0.82,31.3,33.4,0.45,0.99,0.57
Nc1nonc1-c1nc2cnccc2n1C1CCCCC1,-1.97,-0.3,1.52,-1.18,-1.08,-2.2,-2.76,2.89,16.5,4.04
COc1cc(C=NNc2ncnc3c2cnn3Cc2ccccc2)ccc1O,-3.68,-3.6,-3.02,-2.2,-2.27,-2.35,-1.92,-0.6,1.36,0.53
NC(=O)c1sc(-n2cnc3cc(C(F)(F)F)ccc32)cc1OCc1ccccc1Br,0,-1.23,2.52,0.61,0.42,1.71,-0.9,1.79,1.6,1.11
CCn1c(-c2nonc2N)nc2c(C#CC(C)(C)O)ncc(OC[C@@H]3CCCN3)c21,0.89,-1.55,2.93,-0.56,-0.71,-0.39,-0.82,13.8,61.1,14.9
NS(=O)(=O)c1ccc(N/C=C2\C(=O)Nc3ccc4ncsc4c32)cc1,9.33,0.08,5.55,2.68,2.48,7.84,10.4,13.6,53.8,8.01
Cc1cc(-c2ccco2)cc(C)c1/C=C/c1cncc(-c2nn[nH]n2)c1,0.04,-1.22,0.25,0.52,0.01,1.42,1.25,1.07,1.26,-0.4
COc1cccc(COc2cc(-n3cnc4ccccc43)sc2C(N)=O)c1,1.02,-0.3,0.3,-0.08,-1.3,2.28,3.61,0.58,1.16,2.28
COc1cccc(-n2ncc3c(N/N=C/c4ccncc4)ncnc32)c1,4.53,2.42,1.8,2.5,1.87,3.62,4.56,4.99,9.17,5.75
